According to PubChem BioAssay (NCATS):
Values joined by “and” are separate entries in the source; they are usually repeats but may differ in a detail not shown here. Equal entries are not always repeated. Inconclusive results are not listed. Active and inactive are the calls of the source. Unless noted, the call rests on the fitted dose curve; in most records, active means well fitted curve in the direction sought with a large enough effect; inconclusive means small, poorly fitted or top-dose-only effect, or another doubt; inactive means no such curve, though single readings can be large; an effect the other way counts as inactive or inconclusive.

Experiments:
[1] = molecular target: T1, Tyrosine-protein phosphatase non-receptor type substrate 1 (Homo sapiens) + Leukocyte surface antigen CD47 (Homo sapiens) (UniProt P78324+Q08722); assay: CD47-SIRPalpha protein protein interaction - LANCE assay qHTS validation (AID 1347057; active means well fitted curve in the direction sought with a large enough effect in the signal ratio, with a control signal flat, not every such curve was filed as active; the % refers to the signal ratio; further: series mostly up to about 38 µM)
Summary of the method: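 First, His-tagged CD47 and Eu-labelled anti-His antibody met the compound for 30 min; next, site-specifically biotinylated SIRPalpha was added for 30 min; finally streptavidin-APC was added before reading the TR-FRET ratio.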

[2] = molecular target: T1, Tyrosine-protein phosphatase non-receptor type substrate 1 (Homo sapiens) + Leukocyte surface antigen CD47 (Homo sapiens); assay: CD47-SIRPalpha protein protein interaction - Alpha assay qHTS validation (AID 1347059);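 further: bead proximity luminescence from CD47 binding SIRPalpha after compound preincubation with SIRPalpha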
Summary of the method: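 Soluble extracellular domains: Avi-tag biotinylated SIRPalpha (25 nM) preincubated 30 min RT with compound, then 6His-CD47 (12.5 nM) 30 min; Ni-NTA acceptor and streptavidin donor beads (10 ug/mL) 30 min, AlphaScreen read. PBS pH 7.4, 0.05% IGEPAL.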

[3] = molecular target: Parathyroid hormone/parathyroid hormone-related peptide receptor (Homo sapiens) (UniProt Q03431); assay: qHTS for PTHR1 Agonists: Optimization Screen against the NCGC LOPAC library (AID 1347079);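 further: GloSensor cAMP luminescence in HEK-293 GP2 cells expressing human PTHR1 with IBMX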
Summary of the method: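 Compounds were tested across a qHTS titration. PTHR1-expressing GP2 cells report cAMP rises via GloSensor luminescence after 1 hr compound exposure at 37C with IBMX present.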

[4] = molecular target: Nucleoprotein (Lymphocytic choriomeningitis virus (strain Armstrong)) (UniProt P09992); assay: qHTS for Inhibitors of the Functional Ribonucleoprotein Complex (vRNP) of Lymphocytic Choriomeningitis Arenaviruses (LCMV): LCMV Primary Screen - GLuc reporter signal (AID 1347086; calls by dose curve; further: series mostly up to about 57 µM; nearly all actives have a fitted effect of over 70% in size)
[5] = qHTS of pediatric cancer cell lines to identify multiple opportunities for drug repurposing: Primary screen for DAOY cells (AID 1347090); further: nearly all actives have a fitted effect of over 55% in size; further: potency means the concentration at half of the fitted maximal effect
Summary of the method: (§1)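 Eight- or eleven-point concentration series, 48 h treatment at 37 degrees C in growth media; readout CellTiter-Glo luminescence. Potency and efficacy were taken from the concentration-response curves.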

[6] = qHTS of pediatric cancer cell lines to identify multiple opportunities for drug repurposing: Primary screen for SJ-GBM2 cells (AID 1347091); further: potency means the concentration at half of the fitted maximal effect
Summary of the method: as §1

[7] = qHTS of pediatric cancer cell lines to identify multiple opportunities for drug repurposing: Primary screen for A673 cells (AID 1347092); further: nearly all actives have a fitted effect of over 45% in size; further: potency means the concentration at half of the fitted maximal effect
Summary of the method: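 Luminescence from CellTiter-Glo, taken after 15 min at room temperature, served as the proxy for metabolically active cells following 48 h treatment. Both potency and efficacy were taken from curves fitted to the titration data.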

[8] = qHTS of pediatric cancer cell lines to identify multiple opportunities for drug repurposing: Primary screen for SK-N-MC cells (AID 1347093); further: potency means the concentration at half of the fitted maximal effect
Summary of the method: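 Metabolically active cells were quantified by ATP-dependent luminescence (CellTiter-Glo, 15 min at room temperature) following 48 h treatment. Cells had been plated at 500-1,000 per well and settled for 5 h beforehand.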

[9] = qHTS of pediatric cancer cell lines to identify multiple opportunities for drug repurposing: Primary screen for BT-37 cells (AID 1347094); further: potency means the concentration at half of the fitted maximal effect
Summary of the method: (§2)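 Following a 5-hour attachment period, cells at 500-1,000/well received compounds and were cultured for 48 hours. CellTiter-Glo was added and luminescence read to estimate viable, metabolically active cells.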

[10] = qHTS of pediatric cancer cell lines to identify multiple opportunities for drug repurposing: Primary screen for NB-EBc1 cells (AID 1347095); further: potency means the concentration at half of the fitted maximal effect
Summary of the method: as §2

[11] = qHTS of pediatric cancer cell lines to identify multiple opportunities for drug repurposing: Primary screen for Saos-2 cells (AID 1347097); further: nearly all actives have a fitted effect of over 40% in size; further: potency means the concentration at half of the fitted maximal effect
Summary of the method: as §2

[12] = qHTS of pediatric cancer cell lines to identify multiple opportunities for drug repurposing: Primary screen for NB1643 cells (AID 1347099); further: nearly all actives have a fitted effect of over 50% in size; further: potency means the concentration at half of the fitted maximal effect
Summary of the method: as §2

[13] = qHTS of pediatric cancer cell lines to identify multiple opportunities for drug repurposing: Primary screen for LAN-5 cells (AID 1347100); further: potency means the concentration at half of the fitted maximal effect
Summary of the method: (§3)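 Cells (500-1,000/well) in growth media were settled 5 h at 37 degrees C, then given compounds for 48 h. Viability was read as CellTiter-Glo luminescence. Primary runs used MIPE at 11 points (0.78 nM-46 µM) and NPC at 8 points (0.59 nM-46 µM); follow-ups used 11 points.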

[14] = qHTS for Inhibitors of the Functional Ribonucleoprotein Complex (vRNP) of Lassa (LASV) Arenavirus: LASV Primary Screen - GLuc reporter signal (AID 1347082; calls by dose curve; tested in HEK293 reporter line; further: nearly all actives have a fitted effect of over 60% in size; further: potency means the concentration at half of the fitted maximal effect)
[15] = qHTS for Inhibitors of the Functional Ribonucleoprotein Complex (vRNP) of Lassa (LASV) Arenavirus: Viability assay - alamar blue signal for LASV Primary Screen (AID 1347083; calls by dose curve; tested in HEK293 reporter line; further: nearly all actives have a fitted effect of over 80% in size; further: potency means the concentration at half of the fitted maximal effect)
[16] = qHTS for Inhibitors of the Functional Ribonucleoprotein Complex (vRNP) of Lymphocytic Choriomeningitis Arenaviruses (LCMV): Viability assay - alamar blue signal for LCMV Primary Screen (AID 1347085; calls by dose curve; tested in HEK293 reporter line; further: series mostly up to about 57 µM; nearly all actives have a fitted effect of over 80% in size)
[17] = qHTS of pediatric cancer cell lines to identify multiple opportunities for drug repurposing: Primary screen for TC32 cells (AID 1347089); further: nearly all actives have a fitted effect of over 60% in size; further: potency means the concentration at half of the fitted maximal effect
Summary of the method: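 qHTS, TC32, 48 h drug treatment, CellTiter-Glo luminescence as a proxy for metabolically active cells; primary top concentration 46 µM (MIPE 11-pt, NPC 8-pt); confirmatory 11-pt.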

[18] = qHTS of pediatric cancer cell lines to identify multiple opportunities for drug repurposing: Primary screen for U-2 OS cells (AID 1347096); further: nearly all actives have a fitted effect of over 50% in size; further: potency means the concentration at half of the fitted maximal effect
Summary of the method: as §3

[19] = molecular target: T1, Tyrosine-protein phosphatase non-receptor type substrate 1 (Homo sapiens) + Leukocyte surface antigen CD47 (Homo sapiens); assay: CD47-SIRPalpha protein protein interaction - HTRF assay qHTS validation (AID 1347058; active means well fitted curve in the direction sought with a large enough effect in the signal ratio, not every such curve was filed as active; the % refers to the signal ratio; further: series mostly up to about 38 µM)
Summary of the method: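 TR-FRET read (Ch1/Ch2 ratio) of soluble extracellular CD47 and Avi-biotinylated SIRPalpha domains in PBS pH 7.4 with 0.05% IGEPAL; 7-point compound titration. Sequential 30 min room-temperature steps; non-biotinylated SIRPalpha as control inhibitor.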

[20] = qHTS of pediatric cancer cell lines to identify multiple opportunities for drug repurposing: Primary screen for SK-N-SH cells (AID 1347098); further: nearly all actives have a fitted effect of over 65% in size; further: potency means the concentration at half of the fitted maximal effect
Summary of the method: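 Cells (500-1,000/well) rested 5 h, then received compounds for 48 h; metabolically active cells were measured by CellTiter-Glo luminescence. Final concentrations spanned up to 46 µM (MIPE, 11-point) or 0.59 nM-46 µM (NPC, 8-point) in primary screens, 11-point in follow-ups.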

Measured: Potency

Chain of Nucleoprotein (Lymphocytic choriomeningitis virus (strain Armstrong)) (P09992 whole entry, looked up): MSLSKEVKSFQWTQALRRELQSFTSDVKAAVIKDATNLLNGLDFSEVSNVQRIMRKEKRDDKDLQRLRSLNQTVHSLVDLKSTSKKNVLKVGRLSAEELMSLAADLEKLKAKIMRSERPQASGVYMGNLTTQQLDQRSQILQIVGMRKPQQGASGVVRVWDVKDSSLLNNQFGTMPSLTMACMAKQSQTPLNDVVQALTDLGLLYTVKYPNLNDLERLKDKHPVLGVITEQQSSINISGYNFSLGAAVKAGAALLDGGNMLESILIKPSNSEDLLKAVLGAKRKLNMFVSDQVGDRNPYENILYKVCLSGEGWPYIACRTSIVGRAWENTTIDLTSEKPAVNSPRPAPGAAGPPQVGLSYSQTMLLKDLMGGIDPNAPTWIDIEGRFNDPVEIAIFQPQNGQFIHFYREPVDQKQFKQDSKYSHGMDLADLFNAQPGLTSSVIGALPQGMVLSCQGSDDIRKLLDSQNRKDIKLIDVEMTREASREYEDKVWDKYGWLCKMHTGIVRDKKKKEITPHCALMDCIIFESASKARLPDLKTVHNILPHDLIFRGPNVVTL
Chain of Parathyroid hormone/parathyroid hormone-related peptide receptor (Homo sapiens) (Q03431 whole entry, looked up): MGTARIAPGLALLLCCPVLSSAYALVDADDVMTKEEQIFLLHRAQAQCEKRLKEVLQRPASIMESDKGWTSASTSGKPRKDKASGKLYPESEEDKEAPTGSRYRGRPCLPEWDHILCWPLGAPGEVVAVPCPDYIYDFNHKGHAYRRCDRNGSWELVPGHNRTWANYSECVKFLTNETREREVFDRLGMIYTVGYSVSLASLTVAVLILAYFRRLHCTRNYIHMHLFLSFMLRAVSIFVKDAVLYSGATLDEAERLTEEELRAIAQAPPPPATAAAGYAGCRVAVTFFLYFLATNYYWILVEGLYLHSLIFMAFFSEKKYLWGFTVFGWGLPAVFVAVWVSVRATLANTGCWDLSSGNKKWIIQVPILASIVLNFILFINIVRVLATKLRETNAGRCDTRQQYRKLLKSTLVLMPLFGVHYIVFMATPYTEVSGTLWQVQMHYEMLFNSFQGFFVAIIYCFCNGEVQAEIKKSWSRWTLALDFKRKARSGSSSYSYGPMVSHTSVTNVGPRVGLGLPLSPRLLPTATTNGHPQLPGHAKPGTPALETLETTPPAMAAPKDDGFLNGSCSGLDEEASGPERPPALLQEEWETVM
T1 sequence (P78324 whole entry, looked up): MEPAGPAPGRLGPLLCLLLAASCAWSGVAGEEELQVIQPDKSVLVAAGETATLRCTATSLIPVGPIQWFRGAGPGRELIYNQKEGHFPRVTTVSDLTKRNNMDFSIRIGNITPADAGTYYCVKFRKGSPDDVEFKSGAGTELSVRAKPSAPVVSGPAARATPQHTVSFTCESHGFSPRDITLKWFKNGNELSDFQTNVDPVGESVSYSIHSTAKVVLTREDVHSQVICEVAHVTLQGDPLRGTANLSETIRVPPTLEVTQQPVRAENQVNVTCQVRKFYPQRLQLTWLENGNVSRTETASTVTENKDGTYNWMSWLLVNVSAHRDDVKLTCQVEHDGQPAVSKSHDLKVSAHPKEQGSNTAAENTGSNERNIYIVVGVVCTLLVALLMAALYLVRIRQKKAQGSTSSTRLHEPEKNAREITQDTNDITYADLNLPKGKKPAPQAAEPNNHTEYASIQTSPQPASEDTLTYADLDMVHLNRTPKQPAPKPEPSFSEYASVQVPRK
T1 sequence (Q08722 whole entry, looked up): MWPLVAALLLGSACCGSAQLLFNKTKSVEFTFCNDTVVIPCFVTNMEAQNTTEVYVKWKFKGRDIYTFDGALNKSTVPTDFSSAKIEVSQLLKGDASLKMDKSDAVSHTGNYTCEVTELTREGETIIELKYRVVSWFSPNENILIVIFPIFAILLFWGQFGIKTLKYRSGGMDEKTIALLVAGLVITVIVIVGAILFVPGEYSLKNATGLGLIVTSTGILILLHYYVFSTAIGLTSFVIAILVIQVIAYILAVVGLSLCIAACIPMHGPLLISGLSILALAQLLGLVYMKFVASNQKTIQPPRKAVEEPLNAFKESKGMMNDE

COc1ccc2c(c[n+](C)c3c4cc5c(cc4ccc23)OCO5)c1OC
inactive: [1] | [2] | [3] | [4]
active: [5] 23.5 µM | [6] 11.8 µM | [7] 3.72 µM | [8] 5.9 µM | [9] 17.2 µM | [10] 5.26 µM | [11] 9.35 µM | [12] 7.43 µM | [13] 8.33 µM

Oc1ccc2c3c1O[C@H]1c4[nH]c5c(c4C[C@@]4(O)[C@@H](C2)N(CC2CC2)CC[C@]314)C[C@@]1(O)[C@H]2Cc3ccc(O)c4c3[C@@]1(CCN2CC1CC1)[C@H]5O4
not listed: [19] | [20]
inactive: all other assays above

COC(=O)[C@@H](N)CCCN=C(N)N[N+](=O)[O-]
active: [8] 6.62 µM | [20] 6.07 µM | [12] 9.35 µM
not listed: [5] | [7] | [14] | [15] | [16]
inactive: all other assays above

CC(Cc1ccc(O)cc1)NCC(O)c1cc(O)cc(O)c1 (stereo not drawn)
not listed: [19]
inactive: all other assays above

C[N+](C)(C)CC(=O)O
inactive: [1] | [19] | [2] | [14] | [15] | [16] | [4]

CC[C@@]1(O)C(=O)OCc2c1cc1n(c2=O)Cc2cc3ccccc3nc2-1
active: [15] 193 nM and 199 nM | [17] 0.0262 µM | [6] 0.0105 µM | [7] 0.0235 µM | [8] 0.0074 µM | [10] 0.0083 µM | [18] 1.18 µM | [11] 0.0469 µM | [12] 0.0469 µM | [13] 0.0093 µM
inactive: [1] | [2] | [3] | [14] | [4]

O=C(O)Cc1cnc[nH]1
inactive: [1] | [19] | [2] | [3] | [14] | [15] | [16] | [4]

c1cc(-c2cnn3cc(-c4ccc(OCCN5CCCCC5)cc4)cnc23)ccn1
active: [14] 34.3 µM | [15] 17.2 µM

Cc1ccc(NC(=O)c2cccc(C(C)(C)C#N)c2)cc1Nc1ccc2ncn(C)c(=O)c2c1
active: [15] 17.2 µM
inactive: [14]

CCOc1ccc(Nc2nc(-c3c(C)nc4ccccn34)cs2)cc1
active: [15] 0.0049 µM
inactive: [14]

C[C@@H]1CN(CC(=O)Nc2ccc3c(c2)Cc2cccc(-c4cc(=O)cc(N5CCOCC5)o4)c2S3)C[C@H](C)O1
inactive: [14]

CC1=NN=C(c2ccc(N)cc2)c2cc3c(cc2C1)OCO3
not listed: [5] | [12] | [20]
inactive: all other assays above

c1ccc(CCCN2CCN(CCOC(c3ccccc3)c3ccccc3)CC2)cc1
active: [5] 29.6 µM | [7] 23.5 µM | [12] 26.4 µM | [13] 29.6 µM
not listed: [6] | [8] | [9] | [10] | [11] | [20]
inactive: all other assays above

Nc1cccc2c(N)cccc12
inactive: [14]

COc1cc2c(cc1O)CC[C@@H]1[C@@H]2CC[C@]2(C)[C@@H](O)CC[C@@H]12
inactive: [14]

CC[C@@H](C(N)=O)N1CCCC1=O
active: [8] 26.4 µM
not listed: [7] | [9] | [12] | [14] | [15] | [20]
inactive: all other assays above

CC(C)(C)c1ccc(O)c(O)c1
inactive: [14]

Cc1cnc(-c2cnc(NCCNc3ccc(C#N)cn3)nc2-c2ccc(Cl)cc2Cl)[nH]1
inactive: [14] | [15]

O=C(Nc1cccnc1)N1CCC(Cc2cccc(Oc3ccc(C(F)(F)F)cn3)c2)CC1
active: [14] 21.7 µM | [15] 15.3 µM

CC(C)c1ccc2c(c1)c(SC(C)(C)C)c(CC(C)(C)C(=O)O)n2Cc1ccc(Cl)cc1
active: [14] 12.2 µM | [15] 12.2 µM

Cc1ccc(NC(=O)c2ccc(CN3CCN(C)CC3)cc2)cc1Nc1nc(-c2cccnc2)cs1
inactive: [14]

[Cl][In]([Cl])[Cl]
inactive: [14]

Cc1cc([C@@H](C)Nc2ccccc2C(=O)O)c2nc(N3CCOCC3)cc(=O)n2c1
active: [14] 39.5 µM | [15] 5.59 µM

CCN(CC)CCCCNc1ncc2cc(-c3cc(OC)cc(OC)c3)c(NC(=O)NC(C)(C)C)nc2n1
active: [15] 19.3 µM
inactive: [14]

Cc1c(C(=O)c2cccc3ccccc23)c2cccc3c2n1[C@H](CN1CCOCC1)CO3
inactive: [3] | [17] | [18]
active: [6] 14.8 µM | [7] 23.5 µM | [8] 10.5 µM | [10] 20.9 µM | [12] 11.8 µM

CC(C)C(=O)Nc1ncc(-c2cc(C(F)F)nn2-c2c(Cl)cccc2Cl)s1
inactive: [14]

CC(=O)c1c(C)c2cnc(Nc3ccc(N4CCNCC4)cn3)nc2n(C2CCCC2)c1=O
active: [15] 30.6 µM
inactive: [14]
